Bioassay records (PubChem)
Hits are enriched below; roughly 2.3% of the tested compounds scored in any of these assays.
TLR4-MyD88 inh: blocks binding of human TLR4 to MyD88 | O00206 | Cell-based TLR4-MyD88 binding inhibition assay | inhibition, % at 10 µM | 16,000 tested, 0.06% active | AID 811; in the data active = inhibition above about 45%
luminol inh ctr: luminol signal inhibition, Nox1 inhibitor counter-screen; HRP/luminol/H2O2 chemiluminescence counterscreen; inhibition, % at 6.7 µM; 16,000 tested, 0.4% active; AID 1823; also: reference of the scale not given here
OPRK1 antag MB: blocks the human kappa opioid receptor, Maybridge compounds; 16,000 tested, 0.4% active; OPRK1 cells, antagonist mode, fluorescence readout; AID 652031; inhibition, % at 9 µM; in the data active = inhibition above about 50%
Target sequence (P41145 whole entry, looked up): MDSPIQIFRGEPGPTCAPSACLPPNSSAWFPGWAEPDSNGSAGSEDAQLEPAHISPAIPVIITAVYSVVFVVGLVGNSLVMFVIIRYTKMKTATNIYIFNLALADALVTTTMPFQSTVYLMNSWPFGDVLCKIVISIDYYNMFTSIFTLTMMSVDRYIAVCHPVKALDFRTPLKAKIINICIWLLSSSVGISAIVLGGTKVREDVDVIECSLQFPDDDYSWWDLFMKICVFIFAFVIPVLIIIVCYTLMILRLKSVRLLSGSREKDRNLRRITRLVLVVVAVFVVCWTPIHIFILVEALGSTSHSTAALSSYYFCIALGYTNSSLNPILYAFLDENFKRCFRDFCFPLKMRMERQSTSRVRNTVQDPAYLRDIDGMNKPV
Nox1 inhibitor: blocks human NADPH oxidase 1 activity; Q9Y5S8; inhibition, % at 6.7 µM; AID 1792; HT29 cells, luminol chemiluminescence ROS; 16,000 tested, 0.81% active
PME-1 Maybr inh: inhibitors of human PME-1 in Maybridge library; AID 2291; recombinant PME-1, FP-Rh probe fluorescence polarization; 16,000 tested, 0.5% active; inhibition, % at 9 µM; in the data active = inhibition above about 30%
NOTCH ag: NOTCH pathway agonism. NOTCH signaling luciferase reporter cells, luminescence. AID 434982. activation, % at 2.5 µM. 15,000 tested, 0.4% active; in the data active = activation above about 2.2%
Numbers without * were called inactive; . = not tested or not shown. Rule as the data show it, unless noted: active = inhibition above about 75%; inactive = the rest.

SMILES	TLR4-MyD88 inh	luminol inh ctr	OPRK1 antag MB	Nox1 inhibitor	PME-1 Maybr inh	NOTCH ag
O=C(Oc1cccc2c1C(=O)C=CC2=O)c1ccccc1	-4	8	-1	41	34*	-1
Cc1nnsc1-c1nnc(C2CCCCC2)o1	-19	-10	-10	-37	5	3.8*
CCC(CO)NC(=S)Nc1ccsc1C(=O)OC (stereo not given)	-7	5	-8	-1	2	-1
COc1ccc(Oc2ncccc2NC(=O)Nc2cccc(C(F)(F)F)c2)cc1	-10	-5	10	22	-99	0
O=[N+]([O-])c1ccc(-c2ccc(/C=N/Nc3ccccc3)o2)cc1	41	7	81*	25	2	0
O=S(=O)(Nc1ccccc1N1CCOCC1)c1ccccc1	-18	43	-16	20	5	.
O=C1CN(c2ccccc2)C(=O)N1c1ccccc1	5	0	-9	-49	-2	0
COCCCNC(=S)NNC(=O)CC#N	-8	98*	5	41	6	0
O=[N+]([O-])c1ccc(-c2ccc(-c3ccc([N+](=O)[O-])cc3)o2)cc1	8	5	45	-36	-8	-1
Cc1cc(NNC(=O)c2ccccc2Cl)nc2c1c(C)nn2C	5	31	-1	78*	7	-1
COC(=O)c1sccc1NC(=O)CC1C(=O)NCCN1C(=O)c1ccccc1 (stereo not given)	1	0	4	-39	46*	-1
COc1nc(Nc2ccccc2)nc(OC)n1	-5	-1	-19	-45	0	-1
O=C1CCC2=C(CCCC2)N1c1ccccc1	45*	-1	8	9	-1	0
Nc1nc(Nc2ccccc2)n[nH]1	-14	13	0	78*	-2	.
CCOC(=O)c1ccc(Cl)c(N=Cc2ccccc2O)c1	-8	3	4	-35	2	0
N#Cc1cccc(C#N)c1Oc1ccc(S(=O)(=O)N2CCC(C(N)=O)CC2)cc1	3	2	12	-47	-1	-1
CN(C)Nc1ccc([N+](=O)[O-])c(NN(C)C)c1C#N	8	63	-21	81*	2	-1
Cn1nc(-c2ccccc2)c(O)c(N=Nc2ccccc2)c1=O	-26	-3	-3	97*	5	0
CCOC(=O)c1sc(Nc2ccccc2)c(-c2nc3ccccc3[nH]2)c1N	-7	-3	-10	18	31*	-1
Nc1c(Cl)cc(C(=O)Nc2cc(Cl)c(Cl)cc2Cl)cc1Cl	-6	-1	-24	-46	-93	0
N#C/C(=C\c1ccc(C#N)cc1)C(=O)Nc1cc(C(F)(F)F)ccc1Cl	-2	-3	1	-29	-3	1
N#Cc1c(N)sc2c1CCc1ccccc1-2	-2	1	-8	103*	15	1
CN(C)c1ccc(/C=C/c2cc[n+](Cc3ccc(F)cc3)cc2)cc1	51*	-1	2	-17	4	-1
Cc1ccc(S(=O)(=O)NC(=O)Nc2c(C)n(C)n(-c3ccccc3)c2=O)cc1	0	-4	27	92*	6	0
c1cncc(-c2csc(-c3cccnc3)n2)c1	4	-3	-5	-45	34*	0
SMILES	TLR4-MyD88 inh	luminol inh ctr	OPRK1 antag MB	Nox1 inhibitor	PME-1 Maybr inh	NOTCH ag
CCOC(=O)Cc1nn(Cc2nc(-c3ccc([N+](=O)[O-])cc3)cs2)c(=O)c2ccccc12	-3	8	-2	-2	-4	-1
CC12CCC(C(=O)N3CCSCC3)(OC1=O)C2(C)C (stereo not given)	7	-7	19	14	8	1
Cc1c(NC(=O)C2CCCCC2)cccc1[N+](=O)[O-]	-10	-6	-10	3	12	0
CCOc1cc(N2CCOCC2)c(OCC)cc1NS(=O)(=O)c1ccccc1	-2	15	18	103*	17	0
CC(=O)/C(C=Nc1ccc(Cl)cc1)=C(/O)C(F)(F)F	-3	3	5	-63	-1	0
O=C1ON=C(c2ccccc2)C1C=C1CCCC1 (stereo not given)	-2	-3	3	6	6	0
COc1ccc(S(=O)(=O)Nc2cc(C)c(C)cc2[N+](=O)[O-])c(OC)c1	12	3	14	-27	33*	-1
Fc1ccc(-n2c(Cc3ccsc3)n[nH]c2=S)cc1	5	84*	-11	-51	-1	0
COc1cccc(C(=O)CSc2nsc(SCC(=O)c3cccc(OC)c3)c2C#N)c1	-5	0	6	88*	0	-1
Cn1ncc(C(=O)NC(=O)Nc2ccc(F)cc2)c1[N+](=O)[O-]	2	-6	33	78*	-2	-2
NNC(=S)NCc1cccs1	7	6	0	-9	-3	0
c1cncc(-c2n[nH]c(-c3ccncc3)n2)c1	1	3	5	-76	-6	0
COC(=O)c1scc(C#N)c1N=N/C(C(C)=O)=C(/C)O	3	-7	-3	4	4	-1
Cc1c(C(=O)Oc2cccc(C(F)(F)F)c2)n(C)oc1=O	-4	0	9	-44	-1	0
Cc1csc2ncnc(NNS(=O)(=O)c3cc(C(F)(F)F)cc(C(F)(F)F)c3)c12	3	3	-18	102*	-6	0
CCOC(=O)C1CCN(Cc2cccc(NC(=O)c3cccs3)c2)CC1	-3	-2	50*	-2	-4	0
C=CCNC(=S)NNC(=O)CSc1ccccc1[N+](=O)[O-]	0	3	-25	-19	-2	-1
O=C1CSC(=Nc2c(Br)cc(F)cc2Br)N1CCc1ccncc1	-9	1	-16	-45	4	-1
O=C(Nc1ccc(-c2csnn2)cc1)C1CC1	-28	1	5	7	3	0
Nc1cc(S(=O)(=O)O)c(N)c2c1C(=O)c1ccccc1C2=O	-4	-16	1	0	99*	.
COC(=O)c1sccc1NC(=S)NCCN1CCNC1=O	-16	99*	-5	20	5	0
O=C(O)/C(=C/c1cccc([N+](=O)[O-])c1)c1ccccc1	-5	-7	11	-9	7	0
CCC(CO)Nc1nc2c([nH]1)c(=O)n(C)c(=O)n2C (stereo not given)	-2	-7	0	94*	0	0
CCOC(=O)c1cn[nH]c1NC(=S)Nc1cccc(C(F)(F)F)c1	21	9	83*	2	-53	-1
Cc1cc(C#N)c2c(c1)-c1ccccc1CC2	-10	-2	7	-22	-1	1
N#Cc1c(NCc2cccs2)ccc([N+](=O)[O-])c1NCc1cccs1	9	2	-20	-33	5	0
COc1ccc(NS(=O)(=O)c2ccc(C)cc2)c([N+](=O)[O-])c1	-3	-5	-4	16	8	0
CCOC(=O)c1nsc(/C(C)=N/Nc2ccccc2)c1N	1	0	26	98*	7	0
c1ccc2c3c([nH]c2c1)CCCCCC3	0	1	14	-61	0	0
O=c1cc(Nc2ccc(OC(F)(F)F)cc2)c2ccccc2o1	3	-9	33	3	54*	-1
